# Where “and” joins values, the source holds several entries; their conditions need not be identical. Equal values may be shown once. Results filed as inconclusive are left out. Calls of active or inactive are those of the source. Rule for the calls: active = hit-call score of the fitted dose curve at least 0.9, where 1 is the maximum; inconclusive = response in the unintended direction; inactive = score below 0.9.
# Legend:
# [1] = biological target: guinea pig Leukotriene D4 Receptor (LTD4), CYSLTR1 (gene 100135514) (UniProt Q2NNR5); test: NVS_GPCR_gLTD4: NovaScreen (NVS) G Protein-Coupled Receptor Assay for guinea pig Leukotriene D4 Receptor (LTD4) (AID 2283248)
# Chain of guinea pig Leukotriene D4 Receptor (LTD4), CYSLTR1 (gene 100135514) (Q2NNR5 whole entry, looked up): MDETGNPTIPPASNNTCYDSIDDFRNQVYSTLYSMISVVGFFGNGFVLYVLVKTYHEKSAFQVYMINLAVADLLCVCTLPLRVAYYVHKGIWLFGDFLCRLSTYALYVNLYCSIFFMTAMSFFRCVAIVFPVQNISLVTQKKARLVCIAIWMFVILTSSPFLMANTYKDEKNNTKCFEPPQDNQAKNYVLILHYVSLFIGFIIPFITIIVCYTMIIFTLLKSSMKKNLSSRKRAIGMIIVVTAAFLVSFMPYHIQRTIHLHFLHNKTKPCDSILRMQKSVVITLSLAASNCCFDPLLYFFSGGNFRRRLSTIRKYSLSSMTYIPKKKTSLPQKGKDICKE
# Procedure, shortened: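 Radioligand displacement on guinea pig lung membranes, 1 h incubation, filtration and scintillation counting; DMSO as negative control. Duplicate 25 uM primary screen, then singleton concentration-response up to 50 uM.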
# [2] = biological target: sheep Cyclooxygenase-1 (Cox1), PTGS1 (gene 443551) (UniProt P05979); test: NVS_ENZ_oCOX1: NovaScreen (NVS) Enzymatic Assay for sheep Cyclooxygenase-1 (Cox1) (AID 2283239);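 note: actives reduce cyclooxygenase activity so potencies are for inhibitors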
# Chain of sheep Cyclooxygenase-1 (Cox1), PTGS1 (gene 443551) (P05979 whole entry, looked up): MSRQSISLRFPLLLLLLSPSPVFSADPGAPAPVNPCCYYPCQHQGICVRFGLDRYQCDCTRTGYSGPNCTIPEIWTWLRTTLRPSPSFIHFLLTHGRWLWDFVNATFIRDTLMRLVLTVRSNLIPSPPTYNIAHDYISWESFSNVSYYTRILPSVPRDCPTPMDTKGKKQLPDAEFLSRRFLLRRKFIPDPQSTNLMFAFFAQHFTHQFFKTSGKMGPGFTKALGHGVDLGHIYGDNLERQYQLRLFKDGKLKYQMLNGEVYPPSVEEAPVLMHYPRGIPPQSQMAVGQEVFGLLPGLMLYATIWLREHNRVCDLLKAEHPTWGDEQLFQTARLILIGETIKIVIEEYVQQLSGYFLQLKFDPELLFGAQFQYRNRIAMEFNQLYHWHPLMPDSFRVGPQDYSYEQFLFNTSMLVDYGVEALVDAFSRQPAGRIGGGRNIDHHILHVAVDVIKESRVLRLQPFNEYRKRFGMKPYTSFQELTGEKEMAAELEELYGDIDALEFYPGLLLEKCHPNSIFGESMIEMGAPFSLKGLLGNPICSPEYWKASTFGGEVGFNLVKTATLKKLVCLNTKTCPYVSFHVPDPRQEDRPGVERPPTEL
# Procedure, shortened: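 Tested in duplicate at 25 uM, then in concentration series if active, against seminal vesicle extract from sheep. Enzyme activity was measured colorimetrically at 0.66 hour and normalised to DMSO.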
# [3] = biological target: chimpanzee Androgen Receptor (AR), AR (gene 747460) (UniProt O97775); test: NVS_NR_cAR: NovaScreen (NVS) Nuclear Receptor Binding Assay for chimpanzee Androgen Receptor (AR) (AID 2283346);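 note: radioligand displacement from AR measured by scintillation counting in a cell-free assay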
# Chain of chimpanzee Androgen Receptor (AR), AR (gene 747460) (O97775 whole entry, looked up): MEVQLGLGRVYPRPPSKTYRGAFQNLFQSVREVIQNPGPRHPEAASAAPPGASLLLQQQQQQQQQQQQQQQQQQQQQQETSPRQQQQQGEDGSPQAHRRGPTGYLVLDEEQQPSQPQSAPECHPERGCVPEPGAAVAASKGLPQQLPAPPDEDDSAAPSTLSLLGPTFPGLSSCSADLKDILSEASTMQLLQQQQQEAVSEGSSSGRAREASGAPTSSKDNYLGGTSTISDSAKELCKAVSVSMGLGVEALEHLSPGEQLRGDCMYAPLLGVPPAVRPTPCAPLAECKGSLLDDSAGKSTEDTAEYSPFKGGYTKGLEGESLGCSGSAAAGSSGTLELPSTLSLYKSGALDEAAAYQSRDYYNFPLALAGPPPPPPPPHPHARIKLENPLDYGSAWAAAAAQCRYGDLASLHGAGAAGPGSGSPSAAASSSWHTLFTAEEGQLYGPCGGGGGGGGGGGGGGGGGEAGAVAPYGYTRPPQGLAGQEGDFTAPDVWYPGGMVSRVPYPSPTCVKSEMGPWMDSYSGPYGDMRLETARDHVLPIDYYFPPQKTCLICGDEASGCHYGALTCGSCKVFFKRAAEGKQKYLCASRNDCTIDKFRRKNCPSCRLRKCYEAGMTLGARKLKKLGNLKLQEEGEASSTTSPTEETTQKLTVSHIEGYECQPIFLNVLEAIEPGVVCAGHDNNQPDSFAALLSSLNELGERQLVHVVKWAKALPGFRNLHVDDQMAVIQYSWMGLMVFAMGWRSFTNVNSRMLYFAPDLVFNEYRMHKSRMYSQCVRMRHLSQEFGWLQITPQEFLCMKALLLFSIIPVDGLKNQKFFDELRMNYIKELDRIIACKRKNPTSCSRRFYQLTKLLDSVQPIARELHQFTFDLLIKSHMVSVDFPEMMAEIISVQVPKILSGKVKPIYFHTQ
# Procedure, shortened: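 Radioligand binding to chimpanzee AR expressed in Sf9/Sf21 cells, cell-free, measured 72 h after dosing by lysate-based scintillation counting. Loss of signal vs DMSO; initial duplicate screen at 25 uM, actives retested in concentration series.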
# [4] = biological target: D(1A) dopamine receptor (Homo sapiens) (UniProt P21728); test: NVS_GPCR_hDRD1: NovaScreen (NVS) G Protein-Coupled Receptor Assay for human Dopamine Receptor D1 (DRD1) (AID 2283269)
# Chain of D(1A) dopamine receptor (Homo sapiens) (P21728 whole entry, looked up): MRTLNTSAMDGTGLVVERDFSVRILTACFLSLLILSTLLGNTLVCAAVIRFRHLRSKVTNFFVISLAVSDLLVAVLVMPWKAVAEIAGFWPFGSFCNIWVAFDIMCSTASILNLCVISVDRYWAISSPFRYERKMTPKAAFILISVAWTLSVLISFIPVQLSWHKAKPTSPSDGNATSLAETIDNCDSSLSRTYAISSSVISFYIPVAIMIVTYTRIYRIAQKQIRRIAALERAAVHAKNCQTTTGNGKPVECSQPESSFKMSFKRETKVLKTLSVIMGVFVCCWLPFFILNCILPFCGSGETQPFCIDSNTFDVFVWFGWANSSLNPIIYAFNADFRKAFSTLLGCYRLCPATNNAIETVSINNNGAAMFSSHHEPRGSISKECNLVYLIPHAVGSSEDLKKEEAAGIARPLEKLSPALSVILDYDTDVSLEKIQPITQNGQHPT
# Procedure, shortened: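 Cell-free competition with radioligand, filter-trapped and scintillation-counted 1 h post-dose, using HEK293-derived human D1 preparation. Duplicate single-point testing at 25 uM first, then concentration series for actives; DMSO served as baseline, loss-of-signal scored.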
# [5] = biological target: guinea pig Opioid, Kappa 1 Receptor (OpiateK), OPRK1 (gene 100135587) (UniProt P41144); test: NVS_GPCR_gOpiateK: NovaScreen (NVS) G Protein-Coupled Receptor Assay for guinea pig Opioid, Kappa 1 Receptor (OpiateK) (AID 2283252);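 note: radioligand displacement from kappa opioid receptor in guinea pig cerebellar membranes; active means reduced radioligand binding relative to DMSO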
# Chain of guinea pig Opioid, Kappa 1 Receptor (OpiateK), OPRK1 (gene 100135587) (P41144 whole entry, looked up): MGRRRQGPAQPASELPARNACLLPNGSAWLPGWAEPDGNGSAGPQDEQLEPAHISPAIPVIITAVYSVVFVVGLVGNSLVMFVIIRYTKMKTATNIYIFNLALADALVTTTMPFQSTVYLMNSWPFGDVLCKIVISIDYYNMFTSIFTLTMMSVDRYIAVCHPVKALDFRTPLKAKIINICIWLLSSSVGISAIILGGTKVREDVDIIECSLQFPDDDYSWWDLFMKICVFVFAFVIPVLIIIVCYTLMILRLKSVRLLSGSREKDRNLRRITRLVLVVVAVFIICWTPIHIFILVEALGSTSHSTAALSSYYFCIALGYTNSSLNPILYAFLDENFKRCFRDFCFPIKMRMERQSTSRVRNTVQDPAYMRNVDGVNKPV
# Procedure, shortened: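 Guinea pig cerebellar membranes, radioligand displacement with filter-based scintillation counting, 2 h after dosing. Primary screen single concentration 25 uM in duplicate; actives retested in concentration series; loss of binding fitted versus DMSO.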
# [6] = biological target: Sodium channel protein type 1 subunit alpha (Rattus norvegicus) (UniProt P04774); test: NVS_IC_rNaCh_site2: NovaScreen (NVS) Ion Channel Assay for rat Sodium Channel, Site 2 (NaCh) (AID 2283322);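 note: hit means loss of radioligand binding signal relative to DMSO so AC50 marks displacement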
# Procedure, shortened: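 Membranes: rat forebrain. Format: competitive radioligand displacement, filter separation, scintillation readout, 1 h exposure. Primary screen in duplicate at 25 uM; actives retested in concentration series.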
# [7] = NVS_IC_rCaBTZCHL: NovaScreen (NVS) Ion Channel Assay for Calcium Channel, Type L, Benzothiazepine Site (CaBTZCHL) (AID 2283337)
# Procedure, shortened: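 Competitive displacement of a site-specific radioligand from rat cortex membranes, measured as signal loss against DMSO baseline by filter radiodetection after 1.5 h. Single-point 25 uM primary screen.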
# [8] = biological target: Muscarinic acetylcholine receptor M2 (Homo sapiens) (UniProt P08172); test: NVS_GPCR_hM2: NovaScreen (NVS) G Protein-Coupled Receptor Assay for human Muscarinic, M2 Receptor (AID 2283273)
# Procedure, shortened: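 Radioligand displacement on human M2 receptor membranes from CHO cells, 1 h incubation, filtration with scintillation counting. Primary screen in duplicate at 25 uM; actives retested in concentration series; loss of signal fitted versus DMSO.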
# [9] = biological target: human Neurokinin, NK2 Receptor, TACR2 (gene 6865) (UniProt P21452); test: NVS_GPCR_hNK2: NovaScreen (NVS) G Protein-Coupled Receptor Assay for human Neurokinin, NK2 Receptor (AID 2283278);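 note: actives reduce bound radioligand signal relative to DMSO baseline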
# Chain of human Neurokinin, NK2 Receptor, TACR2 (gene 6865) (P21452 whole entry, looked up): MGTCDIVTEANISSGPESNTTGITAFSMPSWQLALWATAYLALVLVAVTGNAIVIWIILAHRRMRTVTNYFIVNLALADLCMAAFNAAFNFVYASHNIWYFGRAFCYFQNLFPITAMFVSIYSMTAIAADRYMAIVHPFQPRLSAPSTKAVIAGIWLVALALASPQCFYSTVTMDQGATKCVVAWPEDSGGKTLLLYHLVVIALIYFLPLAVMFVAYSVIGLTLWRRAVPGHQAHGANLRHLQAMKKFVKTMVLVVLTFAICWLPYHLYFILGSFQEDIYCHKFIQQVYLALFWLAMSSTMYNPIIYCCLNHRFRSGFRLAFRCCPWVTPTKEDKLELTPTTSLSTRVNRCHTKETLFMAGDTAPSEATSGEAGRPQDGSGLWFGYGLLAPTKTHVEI
# Procedure, shortened: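 Cell-free radioligand binding using receptor protein extracted from CHO cells; readings taken 4 hours after chemical dosing by filter-based scintillation counting. Primary screen ran single concentration (25 uM) in duplicate; actives followed up in concentration series, loss-of-signal versus DMSO baseline.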
# [10] = biological target: human Adenosine A1 Receptor (AdoRA1), ADORA1 (gene 134) (UniProt P30542); test: NVS_GPCR_hAdoRA1: NovaScreen (NVS) G Protein-Coupled Receptor Assay for human Adenosine A1 Receptor (AdoRA1) (AID 2283254)
# Procedure, shortened: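 Radioligand competition binding on human cortical membranes, 1 h after compound addition; bound radioactivity read by filtration and scintillation counting. Loss of signal versus DMSO baseline scored as displacement; primary screen duplicate at 25 uM, actives retested in concentration series.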
# [11] = biological target: human Opioid Receptor Mu (Opiate Mu), OPRM1 (gene 4988) (UniProt P35372); test: NVS_GPCR_hOpiate_mu: NovaScreen (NVS) G Protein-Coupled Receptor Assay for human Opioid Receptor Mu (Opiate Mu) (AID 2283290);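 note: hits lower bound tracer signal versus DMSO meaning displacement of the ligand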
# Chain of human Opioid Receptor Mu (Opiate Mu), OPRM1 (gene 4988) (P35372 whole entry, looked up): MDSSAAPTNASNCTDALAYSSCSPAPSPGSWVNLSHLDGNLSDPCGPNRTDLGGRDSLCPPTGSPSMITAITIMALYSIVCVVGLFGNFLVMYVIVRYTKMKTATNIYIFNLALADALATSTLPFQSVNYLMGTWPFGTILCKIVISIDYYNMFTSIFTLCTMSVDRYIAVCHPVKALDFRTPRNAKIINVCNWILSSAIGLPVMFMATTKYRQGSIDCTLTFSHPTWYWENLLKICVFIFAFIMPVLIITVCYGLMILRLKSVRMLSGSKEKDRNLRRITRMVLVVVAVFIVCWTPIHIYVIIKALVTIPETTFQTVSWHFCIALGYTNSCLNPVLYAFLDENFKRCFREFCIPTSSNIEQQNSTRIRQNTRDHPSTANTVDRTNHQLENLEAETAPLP
# Procedure, shortened: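 Primary screen in duplicate at 25 uM, with actives followed in concentration series. CHO-derived receptor membranes, cell-free; bound radioligand read by scintillation counting after filtration at 2.5 h, decrease scored against DMSO.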
# [12] = biological target: human Peripheral-type Benzodiazepine Receptor (PBR), TSPO (gene 706) (UniProt P30536); test: NVS_MP_hPBR: NovaScreen (NVS) Membrane Protein Assay for human Peripheral-type Benzodiazepine Receptor (PBR) (AID 2283331);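 note: hits reduce radioligand binding relative to DMSO baseline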
# Chain of human Peripheral-type Benzodiazepine Receptor (PBR), TSPO (gene 706) (P30536 whole entry, looked up): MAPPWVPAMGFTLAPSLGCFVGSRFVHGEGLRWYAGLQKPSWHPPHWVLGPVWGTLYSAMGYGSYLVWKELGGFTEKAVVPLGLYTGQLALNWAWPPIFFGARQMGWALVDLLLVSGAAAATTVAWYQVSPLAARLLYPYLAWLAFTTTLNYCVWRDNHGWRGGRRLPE
# Procedure, shortened: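 Radioligand displacement on human colonic cell membranes, 1 h incubation; bound radioactivity by filtration and scintillation counting. Primary screen in duplicate at 25 uM single concentration, actives followed up in concentration series; loss of binding versus DMSO.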
# [13] = biological target: rat Peripheral-type Benzodiazepine Receptor (PBR), Tspo (gene 24230) (UniProt P16257); test: NVS_MP_rPBR: NovaScreen (NVS) Membrane Protein Assay for rat Peripheral-type Benzodiazepine Receptor (PBR) (AID 2283335)
# Chain of rat Peripheral-type Benzodiazepine Receptor (PBR), Tspo (gene 24230) (P16257 whole entry, looked up): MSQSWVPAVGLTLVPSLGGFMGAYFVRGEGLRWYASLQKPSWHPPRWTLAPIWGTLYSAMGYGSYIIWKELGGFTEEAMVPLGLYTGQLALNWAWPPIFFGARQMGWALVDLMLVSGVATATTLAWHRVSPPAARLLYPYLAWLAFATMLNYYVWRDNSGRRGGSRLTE
# Procedure, shortened: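 Radioligand displacement, rat kidney membrane prep, 1 h exposure, filter-based scintillation read; DMSO baseline, loss-of-signal scored. Primary screen at 25 uM in duplicate, actives followed up in concentration series.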
# [14] = biological target: human Adenosine A2a Receptor (AdoRA2a), ADORA2A (gene 135) (UniProt P29274); test: NVS_GPCR_hAdoRA2a: NovaScreen (NVS) G Protein-Coupled Receptor Assay for human Adenosine A2a Receptor (AdoRA2a) (AID 2283256)
# Chain of human Adenosine A2a Receptor (AdoRA2a), ADORA2A (gene 135) (P29274 whole entry, looked up): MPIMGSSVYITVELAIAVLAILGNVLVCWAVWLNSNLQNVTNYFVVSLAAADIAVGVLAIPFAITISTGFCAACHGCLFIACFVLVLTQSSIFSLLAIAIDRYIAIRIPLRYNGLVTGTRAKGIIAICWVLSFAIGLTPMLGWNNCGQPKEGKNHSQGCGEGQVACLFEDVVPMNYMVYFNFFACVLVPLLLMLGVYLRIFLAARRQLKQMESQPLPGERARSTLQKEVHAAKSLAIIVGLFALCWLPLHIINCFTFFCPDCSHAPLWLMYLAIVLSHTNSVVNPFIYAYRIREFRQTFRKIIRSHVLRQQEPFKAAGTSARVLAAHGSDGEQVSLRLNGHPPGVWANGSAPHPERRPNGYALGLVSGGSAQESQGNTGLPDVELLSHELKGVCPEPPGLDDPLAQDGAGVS
# Procedure, shortened: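 Cell-free radioligand binding on membranes from HEK293 expressing the receptor; competitive displacement read 1.5 h after dosing by filter-based scintillation counting. Primary screen in duplicate at 25 uM; actives followed in concentration series, with DMSO as baseline.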
# [15] = biological target: rat Thyrotropin Releasing Hormone Receptor (TRH), Trhr (gene 25570) (UniProt Q01717); test: NVS_GPCR_rTRH: NovaScreen (NVS) G Protein-Coupled Receptor Assay for rat Thyrotropin Releasing Hormone Receptor (TRH) (AID 2283329);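 note: hit means lower bound tracer signal versus DMSO baseline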
# Procedure, shortened: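 Competitive radioligand binding on rat forebrain membrane preparations, with filtration and scintillation readout after 4 h. Primary testing in duplicate at 25 uM; actives confirmed in concentration-response. DMSO defined baseline.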
# [16] = biological target: Estrogen receptor (Homo sapiens) (UniProt P03372); test: NVS_NR_hER: NovaScreen (NVS) Nuclear Receptor Binding Assay for human Estrogen Receptor (ER) (AID 2283348)
# Chain of Estrogen receptor (Homo sapiens) (P03372 whole entry, looked up): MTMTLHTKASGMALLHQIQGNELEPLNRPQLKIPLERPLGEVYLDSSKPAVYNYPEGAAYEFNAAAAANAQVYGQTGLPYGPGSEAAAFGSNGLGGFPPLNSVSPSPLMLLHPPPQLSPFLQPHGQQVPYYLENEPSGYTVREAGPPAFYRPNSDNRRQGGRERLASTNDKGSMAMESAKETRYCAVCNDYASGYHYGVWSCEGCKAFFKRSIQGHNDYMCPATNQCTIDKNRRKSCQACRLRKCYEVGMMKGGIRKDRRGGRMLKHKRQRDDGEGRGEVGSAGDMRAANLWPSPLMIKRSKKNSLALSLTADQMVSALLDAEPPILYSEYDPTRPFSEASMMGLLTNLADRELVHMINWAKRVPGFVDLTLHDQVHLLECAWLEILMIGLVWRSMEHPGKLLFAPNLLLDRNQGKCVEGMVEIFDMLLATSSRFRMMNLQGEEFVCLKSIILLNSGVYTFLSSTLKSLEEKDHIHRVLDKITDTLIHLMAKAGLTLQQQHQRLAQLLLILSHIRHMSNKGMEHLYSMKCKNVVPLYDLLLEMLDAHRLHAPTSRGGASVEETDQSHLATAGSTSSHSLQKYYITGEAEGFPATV
# Procedure, shortened: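 Radioligand competitive displacement binding to estrogen receptor from MCF7 extract, cell-free; 18 h after dosing, scintillation read-out. Primary screen in duplicate at 25 uM; actives followed up in concentration series; loss of signal vs DMSO.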
# [17] = biological target: rat Adrenergic Receptor, Alpha 2 (Adra2), Non-selective Binding, Adra2a (gene 25083) (UniProt P22909); test: NVS_GPCR_rAdra2_NonSelective: NovaScreen (NVS) G Protein-Coupled Receptor Assay for rat Adrenergic Receptor, Alpha 2 (Adra2), Non-selective Binding (AID 2283299)
# Procedure, shortened: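 Rat cortical membranes, radioligand competitive displacement read by filter-based scintillation counting 1.25 hours after dosing. Primary screen in duplicate at 25 uM; actives followed up in concentration series.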
# [18] = biological target: rat Neonicotinoid receptor (NNR), Chrna7 (gene 25302) (UniProt Q05941); test: NVS_LGIC_rNNR_BungSens: NovaScreen (NVS) Ligand-Gated Ion Channel Assay for rat Neonicotinoid receptor (NNR) (AID 2283315)
# Procedure, shortened: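 Radioligand displacement binding on rat cortical membranes, 2.5 h incubation, filtration and scintillation counting. Loss of specific binding fitted relative to DMSO.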
# [19] = biological target: rat Gamma-Aminobutyric Acid Type A Receptor, Non-Selective (GABAR-NonSelective), Gabra1 (gene 29705) (UniProt P62813); test: NVS_LGIC_rGABAR_NonSelective: NovaScreen (NVS) Ligand-Gated Ion Channel Assay for rat Gamma-Aminobutyric Acid Type A Receptor, Non-Selective (GABAR-NonSelective) (AID 2283326)
# Procedure, shortened: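 Radioligand displacement on rat whole-brain extract, 1 h, filter scintillation readout; signal loss fitted versus DMSO. Primary screen in duplicate at 25 uM; hits (e.g. ≥30% inhibition) retested in concentration-response up to 50 uM.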
smiles,measurement,setting,value
Cc1ccc(O)c(C(C)(C)C)c1,outcome,[1],inactive
O=c1[nH]nnc2ccccc12,AC50,[2],0.401 µM (active)
same,outcome,[3],inactive
O=C(O)CN(CCN(CC(=O)O)CC(=O)O)CCN(CC(=O)O)CC(=O)O,outcome,[2],inactive
Cc1ccc2n[nH]nc2c1,outcome,[4],inactive
O=P(c1ccccc1)(c1ccccc1)c1ccccc1,AC50,[5],11.4 µM (active)
same,AC50,[6],8.17 µM (active)
same,outcome,[7],inactive
CCCCNC(=O)NS(=O)(=O)c1ccc(C)cc1,outcome,[4],inactive
CC(=O)/C=C/C1=C(C)CCCC1(C)C,outcome,[1],inactive
c1ccc2sc(SN(C3CCCCC3)C3CCCCC3)nc2c1,outcome,[4],inactive
O=C=NC1CCC(CC2CCC(N=C=O)CC2)CC1 (configuration not stated),AC50,[5],29.3 µM (active)
same,AC50,[8],9.37 µM (active)
same,outcome,[9],inactive
same,AC50,[6],4.47 µM (active)
COc1cc2ncnc(Nc3cccc(Cl)c3)c2cc1OC,AC50,[10],9.94 µM (active)
same,AC50,[11],4.36 µM (active)
same,outcome,[12],inactive
same,outcome,[13],inactive
same,outcome,[7],inactive
CC(C)c1ccc(C(C)C)cc1,outcome,[4],inactive
Clc1ccc(Cl)c(Cl)c1Cl,outcome,[1],inactive
Nc1cc([N+](=O)[O-])ccc1Cl,outcome,[14],inactive
same,outcome,[11],inactive
O=C1OC2(c3cc(Br)c(O)c(Br)c3Oc3c2cc(Br)c(O)c3Br)c2c(Cl)c(Cl)c(Cl)c(Cl)c21,AC50,[2],8.68 µM (active)
same,AC50,[4],0.423 µM (active)
same,AC50,[9],1.27 µM (active)
same,AC50,[11],0.0961 µM (active)
same,outcome,[3],inactive
NC(=O)c1ccccc1Cl,outcome,[14],inactive
CC1COc2ccccc2N1C(=O)C(Cl)Cl (configuration not stated),outcome,[5],inactive
same,outcome,[15],inactive
same,AC50,[13],11 µM (active) and 9.31 µM (active)
same,outcome,[7],inactive
same,AC50,[16],0.0627 µM (active)
Cc1c(Cl)c(=O)oc2cc(O)ccc12,outcome,[10],inactive
O=C(O)C[C@H](O)C[C@H](O)/C=C/c1c(C2CC2)nc2ccccc2c1-c1ccc(F)cc1,outcome,[14],inactive
same,AC50,[6],3.55 µM (active)
CC1CCC(C(C)CS)CC1S (configuration not stated),AC50,[2],25 µM (active)
CCCCCCCCC,outcome,[2],inactive
COC(=O)c1ccc(C)cc1,outcome,[2],inactive
CCCCCC(CO)CCC (configuration not stated),AC50,[2],0.00229 µM (active)
CC(=O)OCc1ccc2c(c1)OCO2,outcome,[2],inactive
CCCOCC(C)O (configuration not stated),AC50,[1],7.91 µM (active)
same,AC50,[11],14.8 µM (active)
CC(C)(CO)[N+](=O)[O-],outcome,[2],inactive
same,outcome,[8],inactive
CC(C)[C@@H]1CC[C@@H](C)CC1=O,outcome,[2],inactive
CC(C)=CCO,outcome,[2],inactive
CCn1c2ccccc2c2cc(N)ccc21,AC50,[2],3.25 µM (active)
same,AC50,[4],38.5 µM (active)
same,AC50,[17],25 µM (active)
S=C(S)NCCNC(=S)S,AC50,[9],3.54 µM (active)
Cc1ccc2sc3cccc(C)c3c2c1,outcome,[11],inactive
CCc1c(C)cc(N)c(CC)c1N,AC50,[11],13 µM (active)
CSc1nnc(C(C)(C)C)c(=O)[nH]1,outcome,[18],inactive
Cc1cccc(C)c1C,outcome,[6],inactive
CC(C)=CCC[C@H](C)CC=O,outcome,[6],inactive
O=C(O)c1ccc([N+](=O)[O-])cc1,AC50,[19],4.02 µM (active)
C=CCOc1nc(OCC=C)nc(OCC=C)n1,AC50,[12],14.3 µM (active)
same,AC50,[13],6.87 µM (active)
CN(CCOc1ccc(CC2SC(=O)NC2=O)cc1)c1ccccn1 (configuration not stated),AC50,[12],5.39 µM (active)
same,AC50,[13],12.9 µM (active)
same,outcome,[16],inactive
CCCCCCCCC=O,outcome,[16],inactive
O=C(Oc1ccccc1)c1ccc(O)cc1,AC50,[12],9.99 µM (active)
CCN(CC)c1ccc2c(-c3ccccc3C(=O)O)c3ccc(=[N+](CC)CC)cc-3oc2c1,AC50,[12],16.8 µM (active)

# Source: PubChem BioAssay (EPA / NIEHS)
